According to the supplement of paper PMC8728848:
Shown is part of a subset that was picked to be rich in the strongest signals.

Experiments:
Assay in all cases: glycan array binding signal (z-score within array); higher = stronger binding
Conditions in all cases: glycan notation: IUPAC condensed, linker removed
[1] = biological target: Gal(b1-4)GlcNAc(b1-2)[Gal(b1-4)GlcNAc(b1-4)]Man(a1-3)[GlcNAc(b1-4)][Gal(b1-4)GlcNAc(b1-2)Man(a1-6)]Man(b1-4)GlcNAc(b1-4)GlcNAc
Procedure, shortened: (§1)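 Glycan array data came from 3228 arrays in the Consortium for Functional Glycomics database, and only arrays with an available protein sequence were kept. Glycan names were put into IUPAC-condensed notation, and columns mapping to the same glycan were averaged. The binding signal is a within-array Z-score, averaged across arrays of one protein sequence run at different concentrations or buffers and across linkers. A negative Z-score can be read as non-binding.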

[2] = biological target: Gal(b1-4)GlcNAc(b1-2)[Gal(b1-4)GlcNAc(b1-6)]Man(a1-6)[Gal(b1-4)GlcNAc(b1-2)Man(a1-3)]Man(b1-4)GlcNAc(b1-4)[Fuc(a1-6)]GlcNAc
Procedure, shortened: as §1

[3] = biological target: Gal(b1-4)GlcNAc(b1-2)[Gal(b1-4)GlcNAc(b1-6)]Man(a1-6)[GlcNAc(b1-4)][Gal(b1-4)GlcNAc(b1-2)[Gal(b1-4)GlcNAc(b1-4)]Man(a1-3)]Man(b1-4)GlcNAc(b1-4)[Fuc(a1-6)]GlcNAc
Procedure, shortened: as §1

[4] = biological target: Gal(b1-4)GlcNAc(b1-3)Gal(b1-3)GalNAc
Procedure, shortened: as §1

[5] = biological target: Gal(b1-4)GlcNAc(b1-3)Gal(b1-4)GlcNAc(b1-2)Man(a1-3)[Gal(b1-4)GlcNAc(b1-3)Gal(b1-4)GlcNAc(b1-2)Man(a1-6)]Man(b1-4)GlcNAc(b1-4)[Fuc(a1-6)]GlcNAc
Procedure, shortened: as §1

[6] = biological target: Gal(b1-4)GlcNAc(b1-3)Gal(b1-4)GlcNAc(b1-2)[Gal(b1-4)GlcNAc(b1-3)Gal(b1-4)GlcNAc(b1-6)]Man(a1-6)[Gal(b1-4)GlcNAc(b1-3)Gal(b1-4)GlcNAc(b1-2)Man(a1-3)]Man(b1-4)GlcNAc(b1-4)[Fuc(a1-6)]GlcNAc
Procedure, shortened: as §1

[7] = biological target: Gal(b1-4)GlcNAc(b1-3)Gal(b1-4)GlcNAc(b1-3)Gal(b1-4)GlcNAc(b1-3)Gal(b1-4)GlcNAc(b1-2)Man(a1-3)[Gal(b1-4)GlcNAc(b1-3)Gal(b1-4)GlcNAc(b1-3)Gal(b1-4)GlcNAc(b1-3)Gal(b1-4)GlcNAc(b1-2)Man(a1-6)]Man(b1-4)GlcNAc(b1-4)[Fuc(a1-6)]GlcNAc
Procedure, shortened: as §1

[8] = biological target: Gal(b1-4)GlcNAc(b1-3)Gal(b1-4)GlcNAc(b1-3)Gal(b1-4)GlcNAc(b1-3)Gal(b1-4)GlcNAc(b1-2)[Gal(b1-4)GlcNAc(b1-3)Gal(b1-4)GlcNAc(b1-3)Gal(b1-4)GlcNAc(b1-3)Gal(b1-4)GlcNAc(b1-6)]Man(a1-6)[Gal(b1-4)GlcNAc(b1-3)Gal(b1-4)GlcNAc(b1-3)Gal(b1-4)GlcNAc(b1-3)Gal(b1-4)GlcNAc(b1-2)Man(a1-3)]Man(b1-4)GlcNAc(b1-4)[Fuc(a1-6)]GlcNAc
Procedure, shortened: as §1

Gal3S(b1-3)GalNAc = biological target: Gal3S(b1-3)GalNAc
Procedure, shortened: as §1

[9] = biological target: Gal3S(b1-4)[Fuc(a1-3)]GlcNAc6S
Procedure, shortened: as §1

Gal6P(b1-4)GlcNAc = biological target: Gal6P(b1-4)GlcNAc
Procedure, shortened: as §1

GalNAc(a1-3)GalNAc = biological target: GalNAc(a1-3)GalNAc
Procedure, shortened: as §1

GalNAc(b1-4)GlcNAc = biological target: GalNAc(b1-4)GlcNAc
Procedure, shortened: as §1

[10] = biological target: GalNAc(b1-4)GlcNAc(b1-2)Man(a1-3)[GalNAc(b1-4)GlcNAc(b1-2)Man(a1-6)]Man(b1-4)GlcNAc(b1-4)GlcNAc
Procedure, shortened: as §1

GalNAc(b1-4)GlcNAc6S = biological target: GalNAc(b1-4)GlcNAc6S
Procedure, shortened: as §1

[11] = biological target: GlcNAc(a1-4)Gal(b1-4)GlcNAc(b1-3)Gal(b1-4)[Fuc(a1-3)]GlcNAc(b1-3)Gal(b1-4)[Fuc(a1-3)]GlcNAc
Procedure, shortened: as §1

[12] = biological target: GlcNAc(b1-3)Gal(b1-4)GlcNAc(b1-6)[GlcNAc(b1-3)]Gal(b1-4)GlcNAc
Procedure, shortened: as §1

GlcNAc(b1-3)Man = biological target: GlcNAc(b1-3)Man
Procedure, shortened: as §1

[13] = biological target: Neu5Ac(a2-3)Gal(b1-3)GalNAc(b1-4)[Neu5Ac(a2-3)]Gal(b1-4)Glc
Procedure, shortened: as §1

[14] = biological target: Neu5Ac(a2-3)Gal(b1-3)GlcNAc(b1-2)Man(a1-3)[Neu5Ac(a2-3)Gal(b1-3)GlcNAc(b1-2)Man(a1-6)]Man(b1-4)GlcNAc(b1-4)GlcNAc
Procedure, shortened: as §1

[15] = biological target: Neu5Ac(a2-3)Gal(b1-4)GlcNAc(b1-3)Gal(b1-4)GlcNAc(b1-6)[Gal(b1-3)]GalNAc
Procedure, shortened: as §1

[16] = biological target: Neu5Ac(a2-3)Gal(b1-4)[Fuc(a1-3)]GlcNAc(b1-3)Gal
Procedure, shortened: as §1

[17] = biological target: Neu5Ac(a2-6)Gal(b1-4)GlcNAc(b1-3)Gal(b1-4)GlcNAc
Procedure, shortened: as §1

[18] = biological target: Neu5Ac(a2-6)Gal(b1-4)GlcNAc(b1-3)Gal(b1-4)GlcNAc(b1-3)Gal(b1-4)GlcNAc(b1-2)Man(a1-3)[Neu5Ac(a2-6)Gal(b1-4)GlcNAc(b1-3)Gal(b1-4)GlcNAc(b1-3)Gal(b1-4)GlcNAc(b1-2)Man(a1-6)]GalNAc
Procedure, shortened: as §1

[19] = biological target: Neu5Ac(a2-6)Gal(b1-4)GlcNAc(b1-3)GalNAc
Procedure, shortened: as §1

[20] = biological target: Neu5Ac(a2-6)Gal(b1-4)GlcNAc(b1-6)GalNAc
Procedure, shortened: as §1

[21] = biological target: Neu5Ac(a2-8)Neu5Ac(a2-3)[GalNAc(b1-4)]Gal(b1-4)Glc
Procedure, shortened: as §1

[22] = biological target: Neu5Ac(a2-8)Neu5Ac(a2-8)Neu5Ac(a2-8)Neu5Ac(a2-3)[GalNAc(b1-4)]Gal(b1-4)Glc
Procedure, shortened: as §1

[23] = biological target: Neu5Gc(a2-3)Gal(b1-3)[Fuc(a1-4)]GlcNAc
Procedure, shortened: as §1

B1: SHCBP1-GST (Homo sapiens), Q8NEM2 (protein)
chain: MADGSLTGGGLEAAAMAPERMGWAVEQELASLEKGLFQDEDSCSDCSYRDKPGSSLQSFMPEGKTFFPEIFQTNQLLFYERFRAYQDYILADCKASEVQEFTAEFLEKVLEPSGWRAVWHTNVFKVLVEITDVDFAALKAVVRLAEPYLCDSQVSTFTMECMKELLDLKEHRLPLQELWVVFDDSGVFDQTALAIEHVRFFYQNIWRSWDEEEEDEYDYFVRCVEPRLRLHYDILEDRVPSGLIVDYHNLLSQCEESYRKFLNLRSSLSNCNSDSEQENISMVEGLKLYSEMEQLKQKLKLIENPLLRYVFGYQKNSNIQAKGVRSSGQKITHVVSSTMMAGLLRSLLTDRLCQEPGEEEREIQFHSDPLSAINACFEGDTVIVCPGHYVVHGTFSIADSIELEGYGLPDDIVIEKRGKGDTFVDCTGADIKISGIKFVQHDAVEGILIVHRGKTTLENCVLQCETTGVTVRTSAEFLMKNSDLYGAKGAGIEIYPGSQCTLSDNGIHHCKEGILIKDFLDEHYDIPKISMVNNIIHNNEGYGVVLVKPTIFSDLQENAEDGTEENKALKIQTSGEPDVAERVDLEELIECATGKMELCARTDPSEQVEGNCEIVNELIAASTQKGQIKKKRLSELGITQADDNLMSQEMFVGIVGNQFKWNGKGSFGTFLF
Q: B1 was tested. Which “glycan array binding signal (z-score)” value [1] did it give?
A: 0.176

Q: What about the “glycan array binding signal (z-score)” value [2] of the same binder?
A: 5.01

Q: What about the “glycan array binding signal (z-score)” value [3] of the same binder?
A: -0.032

Q: And the “glycan array binding signal (z-score)” value [4]?
A: -0.645

Q: What about the “glycan array binding signal (z-score)” value [5] of the same binder?
A: 0.801

Q: And the “glycan array binding signal (z-score)” value [6]?
A: 2.1

Q: What about the “glycan array binding signal (z-score)” value [7] of the same binder?
A: 3.03

Q: What about the “glycan array binding signal (z-score)” value [8] of the same binder?
A: 0.056

Q: And the “glycan array binding signal (z-score)” value (Gal3S(b1-3)GalNAc)?
A: -0.165

Q: What about the “glycan array binding signal (z-score)” value [9] of the same binder?
A: -0.428

Q: And the “glycan array binding signal (z-score)” value (Gal6P(b1-4)GlcNAc)?
A: -0.929

Q: What about the “glycan array binding signal (z-score)” value (GalNAc(a1-3)GalNAc) of the same binder?
A: -0.406

Q: What about the “glycan array binding signal (z-score)” value (GalNAc(b1-4)GlcNAc) of the same binder?
A: -0.137

Q: And the “glycan array binding signal (z-score)” value [10]?
A: 2.96

Q: And the “glycan array binding signal (z-score)” value (GalNAc(b1-4)GlcNAc6S)?
A: -0.496

Q: And the “glycan array binding signal (z-score)” value [11]?
A: 2.67

Q: And the “glycan array binding signal (z-score)” value [12]?
A: -0.274

Q: And the “glycan array binding signal (z-score)” value (GlcNAc(b1-3)Man)?
A: -0.054

Q: And the “glycan array binding signal (z-score)” value [13]?
A: 0.166

Q: And the “glycan array binding signal (z-score)” value [14]?
A: -0.428

Q: What about the “glycan array binding signal (z-score)” value [15] of the same binder?
A: -0.09

Q: And the “glycan array binding signal (z-score)” value [16]?
A: -0.924

Q: And the “glycan array binding signal (z-score)” value [17]?
A: -1.12

Q: And the “glycan array binding signal (z-score)” value [18]?
A: 2.65

Q: What about the “glycan array binding signal (z-score)” value [19] of the same binder?
A: 2.41

Q: What about the “glycan array binding signal (z-score)” value [20] of the same binder?
A: -0.322

Q: What about the “glycan array binding signal (z-score)” value [21] of the same binder?
A: -0.847

Q: And the “glycan array binding signal (z-score)” value [22]?
A: 0.231

Q: What about the “glycan array binding signal (z-score)” value [23] of the same binder?
A: 0.247
